# According to PubChem BioAssay:
# Calls of active or inactive are those of the source. Unless noted, the rule behind the calls is not given here.
# Tests used:
# [1] = HepG2 liver cancer cell viability effects, profiling panel, resazurin fluorescence, 24 h, PK04 Diversity Set (AID 1172); conditions: higher = more signal
# [2] = basal S. cerevisiae growth modulation, no modifier, primary screen, OD600, strain BY4716, 24 h, basal condition (AID 1173); conditions: OD600, 24 h, higher = more signal, called active from +8 up or from −8 down
# [3] = MM1S myeloma cell viability, profiling panel, resazurin fluorescence, basal, 24 h, PK04 Diversity Set (AID 1174); conditions: higher = more signal, called active from +8 up or from −8 down;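 note: MM1S multiple myeloma cell line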
# [4] = biological target: Dihydroorotate dehydrogenase (quinone), mitochondrial (Plasmodium falciparum (isolate 3D7)) (UniProt Q08210); assay: PfDHODH enzyme inhibitors, primary screen, biochemical, C-terminal His tag, absorbance 600 nm (AID 1175); conditions: DCIP absorbance 600 nm, higher = more signal, called active from +8 up or from −8 down;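 note: recombinant parasite enzyme with a five histidine tag at its C terminus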
# [5] = P. aeruginosa biofilm formation inhibitors, primary screen, strain PAO1, LB-PBS medium, absorbance 600 nm (AID 1176); conditions: P. aeruginosa PAO1 growth/biofilm, A600, 12 h; higher = more signal
# [6] = S. cerevisiae RM11-1a growth modifiers, primary screen, strain RM11-1a, OD600, basal, 24 h (AID 1177); conditions: OD600, 24 h, higher = more signal, called active from +8 up or from −8 down;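 note: cultures grown under basal conditions with no added stressor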
# [7] = E. coli acrAB mutant growth effects, primary screen, E. coli filamentation inducers, strain DRC39, OD650, 24 h (AID 1178); conditions: higher = more signal, called active from +8 up or from −8 down;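 note: growth measured as culture turbidity by optical density at 650 nm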
# [8] = E. coli acrAB mutant growth effects, primary screen, E. coli filamentation inducers, strain DRC39, OD650, 48 h (AID 1179);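 note: screen aims at cell division blockers that make cells filament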; conditions: E. coli DRC39 delta-acrAB growth, higher = more signal, called active from +8 up or from −8 down
# [9] = RPMI8226 myeloma cell viability, profiling panel, resazurin fluorescence, basal, 24 h, PK04 Diversity Set (AID 1180); conditions: higher = more signal;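 note: RPMI8826 multiple myeloma cell line at 5000 cells per well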
# [10] = biological target: E3 ubiquitin-protein ligase XIAP (Homo sapiens) (UniProt P98170); assay: XIAP binders, primary screen, biophysical, small-molecule microarray, fluorescence 635 nm (AID 1181); conditions: small-molecule microarray binding, higher = more signal;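 note: score merges 667 nm emission and signal to noise over triplicate slides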
# [11] = test system: XIP peptide (Xip251-270) binding; assay: small-molecule binders of XIP peptide, primary screen, biochemical, small-molecule microarray, fluorescence 635/667 nm, 0.1 µg/mL protein (AID 1182); conditions: fluorescent protein binding, 635 nm, higher = more signal, called active from +8 up or from −8 down
# [12] = test system: XIP peptide (Xip251-270); assay: small-molecule binders of XIP peptide, primary screen, biochemical, small-molecule microarray, fluorescence 635/667 nm, 0.5 µg/mL protein (AID 1183); conditions: small-molecule microarray binding, fluorescence 635 nm; higher = more signal
# [13] = Plasmodium falciparum growth inhibition, primary screen, strain 3D7, DAPI fluorescence, 100 nL (AID 1184);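 note: parasites grown inside human red blood cells in medium with human serum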; conditions: P. falciparum 3D7 growth, 3 d, higher = more signal
# [14] = biological target: Homeobox protein Hox-A13 (Mus musculus) (UniProt Q62424); assay: inhibitors of HoxA13-DNA binding, primary screen, biochemical, fluorescence polarization, labeled oligonucleotide (AID 1185); conditions: 15 min, higher = more signal, called active from +8 up or from −8 down
# [15] = inhibitors of hydroxyurea-induced Chk1 phosphorylation, primary screen, imaging, HeLa, phospho-Chk1 antibody, percent positive cells (AID 1186); conditions: hydroxyurea-induced phospho-Chk1 immunofluorescence imaging, higher = more signal
# [16] = inhibitors of hydroxyurea-induced Chk1 phosphorylation, primary screen, imaging, HeLa, phospho-Chk1 nuclear intensity (AID 1187); conditions: hydroxyurea-induced phospho-Chk1 immunofluorescence imaging, higher = more signal
# Dihydroorotate dehydrogenase (quinone), mitochondrial (Plasmodium falciparum (isolate 3D7)), sequence (Q08210 whole entry, looked up): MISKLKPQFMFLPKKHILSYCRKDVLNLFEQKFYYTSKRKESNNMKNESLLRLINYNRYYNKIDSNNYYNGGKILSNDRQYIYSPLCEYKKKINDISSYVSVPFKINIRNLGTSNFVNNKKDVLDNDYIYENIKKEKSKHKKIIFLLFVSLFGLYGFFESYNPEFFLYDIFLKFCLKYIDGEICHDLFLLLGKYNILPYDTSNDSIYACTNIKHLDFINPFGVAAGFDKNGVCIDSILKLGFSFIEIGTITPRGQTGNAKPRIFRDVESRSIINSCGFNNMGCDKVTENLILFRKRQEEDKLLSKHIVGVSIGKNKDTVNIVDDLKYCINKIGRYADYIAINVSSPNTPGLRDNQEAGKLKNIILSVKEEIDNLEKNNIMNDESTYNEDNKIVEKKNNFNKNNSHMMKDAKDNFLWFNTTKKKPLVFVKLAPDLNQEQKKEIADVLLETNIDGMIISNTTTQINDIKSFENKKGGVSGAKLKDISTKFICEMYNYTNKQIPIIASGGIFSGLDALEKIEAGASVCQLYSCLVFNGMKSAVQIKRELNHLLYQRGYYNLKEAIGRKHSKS
# E3 ubiquitin-protein ligase XIAP (Homo sapiens), sequence (P98170 whole entry, looked up): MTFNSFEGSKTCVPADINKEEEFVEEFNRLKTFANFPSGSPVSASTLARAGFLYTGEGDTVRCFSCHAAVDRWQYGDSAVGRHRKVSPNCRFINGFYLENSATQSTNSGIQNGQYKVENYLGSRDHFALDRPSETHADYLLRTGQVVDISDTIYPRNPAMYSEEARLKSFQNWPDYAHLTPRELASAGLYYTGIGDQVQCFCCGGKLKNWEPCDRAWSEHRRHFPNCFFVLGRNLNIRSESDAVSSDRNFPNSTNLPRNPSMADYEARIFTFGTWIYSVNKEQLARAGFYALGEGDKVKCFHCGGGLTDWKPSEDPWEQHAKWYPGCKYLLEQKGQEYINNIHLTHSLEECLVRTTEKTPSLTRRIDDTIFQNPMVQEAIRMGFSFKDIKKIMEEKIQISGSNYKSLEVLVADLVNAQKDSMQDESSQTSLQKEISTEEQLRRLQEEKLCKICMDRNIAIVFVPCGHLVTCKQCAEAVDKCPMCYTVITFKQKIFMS
# Homeobox protein Hox-A13 (Mus musculus), sequence (Q62424 whole entry, looked up): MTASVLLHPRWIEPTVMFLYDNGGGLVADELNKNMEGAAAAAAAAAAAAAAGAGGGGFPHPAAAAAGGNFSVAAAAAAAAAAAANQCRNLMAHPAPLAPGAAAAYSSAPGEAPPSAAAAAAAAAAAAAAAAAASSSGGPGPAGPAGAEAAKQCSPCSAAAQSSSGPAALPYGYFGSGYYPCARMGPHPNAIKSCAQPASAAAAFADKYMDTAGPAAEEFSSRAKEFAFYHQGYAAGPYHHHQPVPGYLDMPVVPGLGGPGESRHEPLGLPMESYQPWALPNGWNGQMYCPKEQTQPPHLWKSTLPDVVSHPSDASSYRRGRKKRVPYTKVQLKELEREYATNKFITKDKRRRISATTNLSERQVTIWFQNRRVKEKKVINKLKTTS
Structure (SMILES),z-score [1],z-score [2],z-score [3],composite z-score [4],z-score [5],z-score [6],z-score [7],z-score [8],z-score [9],composite z-score [10],composite z-score [11],composite z-score [12],z-score [13],z-score [14],z-score [15],z-score [16]
CC(c1ccccc1)C(O)C1C=CC2C(=O)N(C)C(=O)C2N1NC(=O)OC(C)(C)C (centres undefined),-0.67,-0.424 (inactive),-0.267 (inactive),-0.14 (inactive),0.903 (inactive),0.732 (inactive),-0.182 (inactive),-0.339 (inactive),0.15,0.184,2.04 (inactive),0.63,1.05,-2.6 (inactive),-0.129 (inactive),-0.0976 (inactive)
C=C(CCCC)/C(=C/C[C@H](OC(C)=O)c1ccc(OCCO)cc1)c1cnc2ccccc2c1,0.846,-0.0576 (inactive),-1.42 (inactive),-3.75 (inactive),0.403 (inactive),-0.476 (inactive),0.187 (inactive),0.225 (inactive),0.228,-0.312,0.578 (inactive),0.741,-2.93,-4.14 (inactive),0.212 (inactive),-0.34 (inactive)
O=C1[C@H]2C=C(Br)[C@H](C[C@@H]2OCCCCCCO)[C@@]12CO2,-0.629,-1.3 (inactive),-1.43 (inactive),0.571 (inactive),0.756 (inactive),0.414 (inactive),-0.748 (inactive),-0.602 (inactive),-0.899,-0.395,-0.358 (inactive),-0.777,-0.355,-1.84 (inactive),0.73 (inactive),0.231 (inactive)
COc1ccc(C(=O)Nc2cccc(CN3C(=O)[C@]4(O[C@H](CCn5cc(CCO)nn5)[C@@H]([Si](C)(C)c5ccc(OC)cc5)[C@@H]4C)c4ccccc43)c2)cc1,-6.31,-7.34 (inactive),-9.11 (active),2.2 (inactive),1.12 (inactive),4 (inactive),0.216 (inactive),-0.883 (inactive),-6.19,-0.173,-0.16 (inactive),0.249,-2.72,-4.83 (inactive),-0.745 (inactive),-2.04 (inactive)
C=CC[C@@]1(C(=O)N2CCCCC2)N=C(c2ccc(OCCCO)cc2)O[C@@H]1c1ccccc1CN=[N+]=[N-],0.0157,-0.924 (inactive),-1.13 (inactive),-0.0512 (inactive),0.205 (inactive),0.607 (inactive),0.673 (inactive),-0.526 (inactive),-1.97,0.0297,0.274 (inactive),0.888,-2.21,-0.0816 (inactive),-0.514 (inactive),-0.604 (inactive)
[N-]=[N+]=Nc1ccccc1C[C@]1(C(=O)NCc2ccccc2)N=C(c2ccc(OCCCO)cc2)O[C@H]1c1ccccc1N=[N+]=[N-],-1.17,0.371 (inactive),-3.49 (inactive),0.535 (inactive),1.13 (inactive),0.879 (inactive),-0.377 (inactive),-0.0802 (inactive),-2.83,0.0097,-0.12 (inactive),0.681,-2.32,0.69 (inactive),-0.231 (inactive),-0.741 (inactive)
COc1ccc(C(O)C2C=CC3C(=O)N(C)C(=O)C3N2N(c2ccccc2)c2ccccc2)c2ccccc12 (centres undefined),-1,0.618 (inactive),-1.57 (inactive),0.231 (inactive),0.447 (inactive),0.588 (inactive),-0.546 (inactive),-0.225 (inactive),-1.14,0.239,0.742 (inactive),0.763,0.889,-2.84 (inactive),0.436 (inactive),0.15 (inactive)
O=C1NC(=O)C2C1C=CC(C(O)C1CC=CCC1)N2Nc1ccccn1 (centres undefined),-1.16,1.05 (inactive),-1.35 (inactive),1.07 (inactive),0.916 (inactive),0.636 (inactive),-0.857 (inactive),-0.0662 (inactive),-1.57,0.0512,0.467 (inactive),0.362,0.45,-0.315 (inactive),0.113 (inactive),-0.22 (inactive)
COc1cc(CO)cc(I)c1O[C@H]1C=C(C(=O)NCCO)C[C@@H](N(C(=O)c2cc3ccccc3oc2=O)C2CCCCCC2)[C@@H]1O,-0.163,-1.66 (inactive),1.11 (inactive),-0.346 (inactive),-0.377 (inactive),-0.0819 (inactive),2.12 (inactive),0.435 (inactive),-0.335,-0.154,-0.207 (inactive),0.466,-1.8,-7.6 (inactive),0.21 (inactive),0.722 (inactive)
C#CCN1[C@@H](Cc2ccc(O)cc2)C(=O)O[C@H](Cc2ccccc2)[C@@H]1/C=C/C1CC1,-1.9,-2.19 (inactive),-1.08 (inactive),-0.652 (inactive),-0.353 (inactive),0.168 (inactive),0.75 (inactive),0.665 (inactive),-1.21,0.0664,-0.111 (inactive),0.0549,0.32,-5.26 (inactive),-0.473 (inactive),-0.542 (inactive)
O=C1OCC=C[C@H]2OC34C=CCN(Cn5nnc6ccccc65)C(=O)[C@H]3N(CCCCCO)C(=O)[C@@H]4[C@@H]12 (some centres undefined),0.0883,0.21 (inactive),-0.0233 (inactive),-1.24 (inactive),0.193 (inactive),-0.273 (inactive),-0.293 (inactive),-0.571 (inactive),-0.0297,0.515,0.537 (inactive),0.193,-0.133,-3.27 (inactive),-0.288 (inactive),-0.398 (inactive)
CCOC(=O)C[C@H]1[C@H](OC(=O)c2ccc(C(=O)c3ccccc3)cc2)[C@@H](NC(=O)c2ccccc2)c2cc(OCCCO)ccc2N1C(=O)c1ccccc1,-0.529,0.783 (inactive),-0.224 (inactive),-0.206 (inactive),0.137 (inactive),0.144 (inactive),0.158 (inactive),0.293 (inactive),0.247,-0.0152,-0.492 (inactive),0.59,-0.263,-1.19 (inactive),0.743 (inactive),0.943 (inactive)
CCOC(=O)C1=CCC(c2ccc(F)cc2)N(S(=O)(=O)c2ccc(C)cc2)C1 (centres undefined),-0.175,1.47 (inactive),-0.866 (inactive),-0.217 (inactive),0.766 (inactive),0.241 (inactive),-0.614 (inactive),-0.124 (inactive),-1.76,0.206,0.428 (inactive),0.298,0.217,-2.03 (inactive),0.447 (inactive),-0.996 (inactive)
CCOC(=O)C1=CC[C@@H](c2ccccc2)N(S(=O)(=O)c2ccc(C)cc2)[C@H]1c1ccc(CC)cc1,0.963,1.82 (inactive),-0.342 (inactive),0.207 (inactive),0.806 (inactive),1.25 (inactive),-0.692 (inactive),0.629 (inactive),-0.224,-0.11,-0.223 (inactive),0.487,-1.89,0.868 (inactive),-0.0619 (inactive),-0.606 (inactive)
C=C(CCCC)/C(=C/C[C@H](OC(=O)c1ccncc1)c1ccc(OCCO)cc1)c1cc(C(=O)OC)ccc1OC,-0.113,0.409 (inactive),-0.266 (inactive),-4.01 (inactive),-0.693 (inactive),0.395 (inactive),-0.981 (inactive),-0.581 (inactive),-0.691,0.22,-0.235 (inactive),-0.132,-3.09,-2.79 (inactive),-1.01 (inactive),-0.504 (inactive)
[N-]=[N+]=Nc1ccccc1[C@H]1OC(c2ccc(OCCCO)cc2)=N[C@@]1(Cc1ccccc1)C(=O)N1CCOCC1,-1.28,-1.33 (inactive),-2.81 (inactive),0.396 (inactive),0.948 (inactive),0.711 (inactive),0.226 (inactive),-0.927 (inactive),-4.56,-0.0917,2.73 (inactive),0.816,-2.19,-3.84 (inactive),-0.0747 (inactive),0.0969 (inactive)
C=CCNC(=O)[C@@H]1[C@H]2C(=O)O[C@H](c3ccccc3)[C@H](c3ccccc3)N2[C@H](c2ccc(OCCO)cc2)[C@@]12C(=O)N(C(=O)OCCOC)c1ccc(C#CCNC(N)=O)cc12,-1.09,1.04 (inactive),-0.58 (inactive),-0.132 (inactive),0.958 (inactive),2.78 (inactive),0.589 (inactive),0.0924 (inactive),0.853,-0.16,-0.121 (inactive),0.842,-1.29,-1.4 (inactive),0.111 (inactive),0.487 (inactive)
O=C1OCCC=C[C@H]2OC34C=CCN(CCN5CCOCC5)C(=O)[C@H]3N(CCCCCO)C(=O)[C@@H]4C12 (some centres undefined),-0.123,-0.987 (inactive),0.673 (inactive),0.233 (inactive),-0.484 (inactive),-0.112 (inactive),0.298 (inactive),0.732 (inactive),0.571,-0.0144,0.272 (inactive),0.348,0.124,-5.57 (inactive),0.139 (inactive),0.357 (inactive)
O=C(O)C1N=C(c2ccc(OCCCO)cc2)N(c2ccccc2)O1 (centres undefined),-0.0554,0.0427 (inactive),-0.258 (inactive),-0.928 (inactive),-0.469 (inactive),0.0613 (inactive),-0.351 (inactive),0.46 (inactive),-0.219,-0.22,1.77 (inactive),0.852,-0.112,-2.98 (inactive),-0.259 (inactive),-0.229 (inactive)
